This note sets out measurements from PubChem BioAssay AID1347420 (Sanford-Burnham Center for Chemical Genomics, 2020).

About 980 (75%) of roughly 1,300 compounds were called active. About 4% were inconclusive and are not listed. The list shows a part of the results.

For this assay, the target named is Sulfhydryl oxidase 1 (Homo sapiens) (UniProt O00391). The assay is described as follows: inhibition of human sulfhydryl oxidase QSOX1 – biochemical, HyperBlu H2O2 luminescence, HTS, primary screen (AID 1347420). Also: values above 100% were filed as inconclusive. The conditions noted are these: recombinant QSOX1, HyperBlu H2O2 luminescence; at 12.5 µM; stronger effect = higher value; active = any value above zero.
Sequence of Sulfhydryl oxidase 1 (Homo sapiens) (O00391 whole entry, looked up): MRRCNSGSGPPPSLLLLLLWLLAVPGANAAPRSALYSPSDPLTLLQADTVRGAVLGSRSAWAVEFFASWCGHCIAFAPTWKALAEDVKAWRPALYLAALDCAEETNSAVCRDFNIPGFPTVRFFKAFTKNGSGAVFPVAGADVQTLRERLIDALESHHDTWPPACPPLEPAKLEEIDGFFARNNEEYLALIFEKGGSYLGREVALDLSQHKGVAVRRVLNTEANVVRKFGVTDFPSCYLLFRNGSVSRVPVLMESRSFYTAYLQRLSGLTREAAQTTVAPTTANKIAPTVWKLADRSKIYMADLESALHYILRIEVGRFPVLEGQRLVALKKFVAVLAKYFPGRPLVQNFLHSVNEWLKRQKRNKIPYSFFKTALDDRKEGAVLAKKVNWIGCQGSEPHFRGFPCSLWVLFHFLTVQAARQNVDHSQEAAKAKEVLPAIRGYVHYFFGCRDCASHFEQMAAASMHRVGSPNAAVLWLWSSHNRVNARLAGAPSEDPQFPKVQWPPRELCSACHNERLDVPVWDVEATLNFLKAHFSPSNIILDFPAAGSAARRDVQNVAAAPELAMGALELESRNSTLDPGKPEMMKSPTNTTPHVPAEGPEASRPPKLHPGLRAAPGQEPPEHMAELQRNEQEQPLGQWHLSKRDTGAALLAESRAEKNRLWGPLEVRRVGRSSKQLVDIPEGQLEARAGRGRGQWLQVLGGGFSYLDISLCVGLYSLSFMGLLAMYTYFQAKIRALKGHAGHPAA
On to `O=c1c(-c2ccc(O)cc2)coc2cc(O)ccc12`, for which the inhibition was 32.4% (active).

Consider `O=c1[nH]c2ccccc2c2ccccc12`, for which the inhibition was 10.9% (active).

On to `O=C(O)[C@@H]1C[C@@H](C(=O)O)N1`, for which the inhibition was 4.5% (active).

On to `COc1ccc2c(c1)CCC1C2CC[C@@]2(C)C1CC[C@@H]2NCCCCCCN1C(=O)C=CC1=O` (stereo not given in full), for which the inhibition was 7.6% (active).

For `COc1ccc2cc([C@H](C)C(=O)O)ccc2c1`, the inhibition is -13.9% (inactive).

With `CCOC(=O)N1CCC(=C2c3ccc(Cl)cc3CCc3cccnc32)CC1`, the inhibition is 13.2% (active).

As to `CC(C)c1cccc(C(C)C)c1N1C(=O)c2ccc(O)cc2C1=O`, the inhibition was -98.1% (inactive).

`CC(C)[C@@H]1CC[C@@H](C)C[C@@H]1P(=O)(c1ccccc1)c1ccccc1`: the inhibition was -5.2% (inactive).

`O=C(O)c1cc2cc(F)ccc2[nH]1`: the inhibition is 1% (active).

With `CN1CCc2cc(NC(=O)Nc3cccnc3)ccc21`, the inhibition was 16.5% (active).

For `Nc1nc(N)c(N=O)c(OCC2CCCCC2)n1`, the inhibition is 29.8% (active).

For the molecule `COc1ccc(/C=C2\COc3ccc(C)cc3C2=O)cc1O`, the inhibition was 75.9% (active).

In the case of `CCOC(=O)C1=C[C@]2(CC)CCCN3CCc4c(n1c1ccccc41)[C@@H]32`, the inhibition was 8.5% (active).

Regarding `O=C1CCc2cc(OCCCCc3nnnn3C3CCCCC3)ccc2N1`, the inhibition was 11.5% (active).

Take `CCN1CCC[C@H]1CNC(=O)c1c(O)c(Cl)cc(Cl)c1OC`: the inhibition is 14.4% (active).

For the molecule `NCCC1CCCC(CCN)N1` (stereo not given), the inhibition was 6.6% (active).

Consider `NS(=O)(=O)c1cc2c(cc1Cl)NC(C1CC3C=CC1C3)NS2(=O)=O` (stereo not given), for which the inhibition was 44.4% (active).

As for `CC(C)C(=O)Nc1ccc([N+](=O)[O-])c(C(F)(F)F)c1`, the inhibition was 4.7% (active).

As to `O=C(O)CP(=O)(O)O`, the inhibition is 10% (active).

As for `Cc1cc2c(cc1Cl)N(C(=O)Nc1ccc(Oc3cccnc3C)nc1)CC2`, the inhibition was 2.9% (active).

`COc1cc(OC)c(/C=C2/C(=O)Nc3ccccc32)c(OC)c1`: the inhibition is 44.2% (active).

In the case of `CO[C@@]1(NC(=O)CSCC#N)C(=O)N2C(C(=O)O)=C(CSc3nnnn3C)CS[C@@H]21`, the inhibition is 10% (active).

Regarding `CN=c1nc(-c2ccccc2)n(-c2ccccc2)s1`, the inhibition was 25.4% (active).

For the molecule `CN1CCc2ccccc2Cc2[nH]c3ccccc3c2CC1`, the inhibition was 51.2% (active).

With `CN(C)c1nc(N)c(C(=O)N=C(N)N)nc1Cl`, the inhibition was 10.2% (active).

Consider `O=C(O)C1CCNCC1`, for which the inhibition is 1.7% (active).

In the case of `CN(C)S(=O)(=O)c1ccc2c(c1)/C(=C/c1cc3c([nH]1)CCCC3)C(=O)N2`, the inhibition is 52.1% (active).

Regarding `COc1ccccc1N1CCN(CCN2C(=O)CC3(CCCC3)CC2=O)CC1`, the inhibition is 61.3% (active).

As for `c1ccc(C2CN3CCSC3=N2)cc1` (stereo not given), the inhibition is -12.3% (inactive).

In the case of `CN(C)CCC=C1c2ccccc2CCc2ccccc21`, the inhibition is 23.9% (active).

With `Nn1nnc2ccccc21`, the inhibition was 21.7% (active).

As for `CNc1cc(NS(=O)(=O)c2ccc(N)cc2)nc(NC)n1`, the inhibition is 1.3% (active).

Take `CCN1CCC[C@H]1CNC(=O)c1cc(S(N)(=O)=O)ccc1OC`: the inhibition is 1% (active).

In the case of `CCCCNC(=O)NS(=O)(=O)c1ccc(C)cc1`, the inhibition was 10.2% (active).

`c1cnc(N2CCN(Cc3ccc4c(c3)OCO4)CC2)nc1`: the inhibition is -5.6% (inactive).

As to `CC(C)(C)NCC(O)COc1nsnc1N1CCOCC1` (stereo not given), the inhibition was 3.8% (active).

For `CC[C@H](C)C(=O)O[C@H]1CCC=C2C=C[C@H](C)[C@H](CC[C@@H]3C[C@@H](O)CC(=O)O3)[C@H]21`, the inhibition is 8.8% (active).

With `CCN(CC)CCOCCOC(=O)C1(c2ccccc2)CCCC1`, the inhibition is -2.7% (inactive).

On to `CCC1(c2ccccc2)C(=O)NCNC1=O`, for which the inhibition was -13.9% (inactive).

As to `CCCCCCN(CCCCCC)C(=O)Cc1c(-c2ccc(F)cc2)[nH]c2ccccc12`, the inhibition was 22.4% (active).

Consider `O=S(=O)(c1cccc2c(I)cccc12)N1CCCNCC1`, for which the inhibition was 6% (active).

With `OCCN1CCN(CC/C=C2/c3ccccc3Sc3ccc(C(F)(F)F)cc32)CC1`, the inhibition was 3.4% (active).

Consider `COc1cc(C(O)CO)ccc1OS(=O)(=O)O` (stereo not given), for which the inhibition is 2.7% (active).

Regarding `CNC(=O)[C@H]1O[C@@H](n2cnc3c(NCc4cccc(I)c4)ncnc32)C(O)[C@H]1O` (stereo not given in full), the inhibition is 14% (active).

On to `CN1CCc2cc(Cl)c(O)cc2[C@@H](c2ccccc2)C1`, for which the inhibition was 35.8% (active).

With `CCC1(C)CC(=O)NC1=O` (stereo not given), the inhibition was 13.4% (active).

Turning to `C[C@@H](O)[C@H]1C(=O)N2C(C(=O)O)=C(SCCN=CN)C[C@H]12`, the inhibition was 17.6% (active).

For the molecule `CN1CCC2(CCN3CCc4c(oc5ccccc45)C3C2)N(C)C1=O` (stereo not given), the inhibition is 4.5% (active).

With `O=C1NCN(c2ccccc2)C12CCN(CCCC(c1ccc(F)cc1)c1ccc(F)cc1)CC2`, the inhibition was 9.4% (active).

Turning to `Clc1ccccc1C(c1ccccc1)(c1ccccc1)n1ccnc1`, the inhibition is -1.8% (inactive).

For `CC(C)NC[C@H](O)c1ccc(O)c(O)c1`, the inhibition is 38.5% (active).

On to `N#Cc1cc([N+](=O)[O-])c2sc(C(N)=O)[n+]([O-])c2c1`, for which the inhibition is 25.4% (active).

For the molecule `C[C@]12CC[C@@H]3c4ccc(O)cc4C[C@@H](CCCCCCCCCS(=O)CCCC(F)(F)C(F)(F)F)[C@H]3[C@@H]1CC[C@@H]2O` (stereo not given in full), the inhibition was 22.3% (active).

As to `N[C@H](C(=O)O)c1cc(O)cc(O)c1`, the inhibition is 5.6% (active).

Take `O=C(O)C1CN(CCCP(=O)(O)O)CCN1` (stereo not given): the inhibition was 37% (active).

`CN1C2CCC1CC(OC(=O)c1c[nH]c3ccccc13)C2` (stereo not given): the inhibition is 8.4% (active).

On to `COc1cc(SC)ccc1C(=O)N1CCC(Cc2ccccc2)CC1`, for which the inhibition is -5.8% (inactive).

Consider `Cc1cn[nH]c1`, for which the inhibition was -6.5% (inactive).

In the case of `CCC(NC(C)C)C(O)c1ccc(O)c(O)c1` (stereo not given), the inhibition is 38.5% (active).

On to `Fc1ccc([C@@H]2CCNC[C@H]2COc2ccc3c(c2)OCO3)cc1`, for which the inhibition is 15.8% (active).

Consider `Nc1nc(O)c2nc(Br)n(C3OC4COP(=O)(O)O[C@@H]4C3O)c2n1` (stereo not given in full), for which the inhibition was 9.3% (active).

For the molecule `CN1CCN(CC(=O)N2c3ccccc3C(=O)Nc3cccnc32)CC1`, the inhibition is -3.2% (inactive).

Take `CCN(Cc1ccncc1)C(=O)C(CO)c1ccccc1` (stereo not given): the inhibition was 1.5% (active).

Regarding `O=C(O)c1cc2cc(Cc3cccnc3)ccc2o1`, the inhibition was 12.1% (active).

For the molecule `CC1CC2C3CCC4=CC(=O)C=C[C@]4(C)[C@@]3(F)[C@@H](O)C[C@]2(C)[C@@]1(O)C(=O)CO` (stereo not given in full), the inhibition was 11.4% (active).

As a reminder, the inhibition is the drop in the measured response relative to a control, in per cent.
